From PubChem BioAssay AID1220 (Sanford-Burnham Center for Chemical Genomics, 2008) come the findings set out here.

Hit rate of the full screen: of about 190,000 compounds, about 1,300 (0.68%) were called active. The sample holds actives, similar compounds and a random draw of the others, so the mix is not that of the screen. Unmarked numbers belong to inactive results. Cut-off read from the data, not from the text of the source: active = inhibition above about 50%; inactive = the rest.

Sequence of Mannose-6-phosphate isomerase (Homo sapiens) (P34949 whole entry, looked up): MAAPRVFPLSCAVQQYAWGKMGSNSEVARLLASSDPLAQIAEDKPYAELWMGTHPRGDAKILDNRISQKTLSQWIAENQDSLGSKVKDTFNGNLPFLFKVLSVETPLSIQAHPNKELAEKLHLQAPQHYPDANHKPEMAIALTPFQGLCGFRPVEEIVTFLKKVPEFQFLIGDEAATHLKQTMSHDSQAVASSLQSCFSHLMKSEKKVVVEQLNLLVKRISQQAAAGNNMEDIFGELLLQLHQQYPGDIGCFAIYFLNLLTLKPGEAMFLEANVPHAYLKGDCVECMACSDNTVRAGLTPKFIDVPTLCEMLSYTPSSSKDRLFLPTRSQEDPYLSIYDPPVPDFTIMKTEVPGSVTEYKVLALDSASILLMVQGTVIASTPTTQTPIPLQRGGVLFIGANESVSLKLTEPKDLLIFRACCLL

The test has as its target Mannose-6-phosphate isomerase (Homo sapiens) (UniProt P34949). Nature of the test: human PMI inhibitors, high substrate, primary screen, biochemical, fluorescence intensity, high mannose 6-phosphate (AID 1220). Particulars: recombinant PMI enzyme, coupled fluorescence intensity; at 20 µM; stronger effect = higher value.
With `Cc1ccc(C2C(C#N)=C(N)Oc3c2c(=O)n(C)c(=O)n3C)cc1` (stereo not given), the inhibition is -24.8%.
The figure for `COc1ccc(NC(=O)Cn2nc3n(c2=S)CCC3)cc1` is 2.7%; for `CCOC(=O)c1c(NC(=O)CN2C(=O)c3ccccc3C2=O)sc(Cc2ccc3c(c2)OCO3)c1C` it is 51.5% (active); for `NNC(=O)c1cc2c(s1)CCCCCC2` it is -2.3%.
For `O=C(O)CC1NC(=O)N(C2CCCCC2)C1=O` (stereo not given) the value was -10%; for `Cc1ccccc1-c1nsc(SCC(=O)Nc2ccc3c(c2)OCO3)n1`, 14.2%.
As to `Cc1cccc(N2CCN(C(=S)c3ccc(-c4ccccc4[N+](=O)[O-])o3)CC2)c1`, the inhibition is 57.3% (active).
In the case of `CCOc1cc(/C=C2\C(=O)N(CCc3ccc(OC)c(OC)c3)C(C)=C2C(=O)OC)ccc1O`, the inhibition was 50.6% (active).
The figure for `CCOC(=O)c1cnn(-c2ccccc2)c1NC(=O)CCl` is -1.3%.
As for `CCOC(=O)C1C(c2ccccc2)N(C)OC1(O)C(F)(F)F` (stereo not given), the inhibition is 6.7%.
The figure for `COc1ccc(Nc2nc(N)nc(CSc3nncn3C)n2)cc1` is 4.9%.
`CC(=O)c1ccc2c3c(cccc13)CC2`: the inhibition is 6%.
For `COc1ccccc1NC(=S)N1CCN(C(=O)c2ccco2)CC1` the value was -3%; for `CC(C)(C)NCC(=O)N/N=C/c1ccc(OCc2ccccc2)cc1`, -4.4%; for `CN(C)NC(=S)Nc1ccc2nc(-c3ccccn3)c(-c3ccccn3)nc2c1`, -38.7%.
On to `CCOC(=O)C(Cc1c(F)cccc1Cl)c1ccnc2nc(N)nn12` (stereo not given), for which the inhibition was 64.8% (active).
For `Cc1ccc(O)c(C=Nc2cc(C)ccc2O)c1` the value was 23.3%.
Turning to `CN1CCCN(C(=O)CNC(=O)Cc2ccccc2)CC1`, the inhibition was 4.9%.
For `Nc1nn2c(-c3ccccc3)cc(=O)[nH]c2c1N=Nc1ccc(O)cc1` the value was 55.4% (active).
The figure for `Cc1ccc(C)c(NC(=O)c2nc(-c3ccccc3)n(-c3ccccc3)n2)c1` is 16.2%.
For `CCC(=O)N(C1=C(NC)C(=O)c2ccccc2C1=O)C(C)C` the value was 62.3% (active); for `NC(=O)c1ccc(Oc2cccc3cccnc23)c([N+](=O)[O-])c1`, 50.2% (active).
Regarding `CCCCn1c(NC(=O)c2ccc(Br)o2)c(S(=O)(=O)c2ccccc2)c2nc3ccccc3nc21`, the inhibition was 5.9%.
The figure for `O=C(O/N=C\c1ccc(N2CCOCC2)c([N+](=O)[O-])c1)c1ccc(F)cc1` is 8%; for `CCn1ncc(NC(=S)NCCc2ccccc2)c1C(N)=O` it is 5.4%; for `CC(C)(C)c1ccc(C(=O)NNc2cc(N3CCOCC3)nc(N3CCOCC3)n2)cc1` it is 48.8%.
For `CCCc1c(O)nc(SCC(=O)NCCc2ccc(OC)c(OC)c2)[nH]c1=O`, the inhibition was 6.4%.
The figure for `CCC(=O)NC(c1ccccc1OC)c1ccc2cccnc2c1O` (stereo not given) is 50.2% (active); for `CC(=O)c1cccc(NC(=O)CCS(=O)(=O)c2cccc3nsnc23)c1` it is -33.5%; for `CC1(C)OC(C)(C)/C(=C/Nc2ccccc2)C1=O` it is 0.4%.
The figure for `Cc1ccc(OCC(O)CN2C(=O)NC(C)(C)C2=O)cc1` (stereo not given) is 5.5%.
The figure for `CCC(C(=O)OCC(=O)Nc1cc(C)ccc1OC)c1ccccc1` (stereo not given) is 0.3%; for `CC(NC(=O)C(Cc1ccccc1)NC(=O)c1ccccc1)C(=O)O` (stereo not given) it is -5.7%.
Take `COc1cccc(CN(C)C(=O)c2cccnc2SC)c1OC`: the inhibition is -6.5%.
For `Cc1cccc(OC(=O)CCN2C(=O)C3C4C=CC(C5CC45)C3C2=O)c1C` (stereo not given) the value was -6.4%; for `O=C(NC(=S)N1CCN(Cc2ccccc2)CC1)c1ccccc1`, 13%; for `CCC(=O)NC(c1ccc([N+](=O)[O-])cc1)c1c(O)ccc2ccccc12` (stereo not given), 14.3%.
The figure for `CN1CCc2ccccc2C1C1CCNCC1` (stereo not given) is 8.3%.
With `CC(=O)Nc1c(O)c2ccccc2[nH]c1=O`, the inhibition is 17.5%.
On to `Fc1ccc(N2CCN(C3=Nc4cccc5cccc3c45)CC2)cc1`, for which the inhibition was 32.1%.
`Cc1nnc(NC(=O)CSc2nnc(-c3ccc(S(=O)(=O)N4CCCC4)cc3)n2C)s1`: the inhibition was -8.6%.
For `CCNC(=S)N(Cc1ccco1)Cc1cc2cc3c(cc2[nH]c1=O)OCCO3` the value was 4.6%; for `CC1=NC(C)(C)Cc2ccccc21`, 11%.
For `Nc1ccc(N2CCCCC2)cc1N1CCCCC1` the value was 46.4%.
For `Cc1cccc(NC(=O)Cn2nnc(-c3ccc(CN4CCCC4)cc3)n2)c1C` the value was 0.5%; for `CC1CCc2c(sc(NC(=O)CSc3nnc(-c4ccccc4)o3)c2C#N)C1` (stereo not given), 57.2% (active); for `O=C(Nc1ccccc1)Nc1cccn(Cc2c(F)cccc2Cl)c1=O`, 35.6%.
For the compound `O=C(COC(=O)COc1ccccc1[N+](=O)[O-])NC1CCCC1`, the inhibition was -5.1%.
For the compound `O=C(Nc1cccn(Cc2c(Cl)cccc2Cl)c1=O)C1CC1`, the inhibition is 3.9%.
Consider `NCC(O)(c1ccc(Cl)cc1)c1ccc(Cl)cc1`, for which the inhibition is 10.4%.
The figure for `CC1=CC(C)(C)Nc2cc(C)c(C)cc21` is 56.3% (active); for `COc1ccc(NC(=O)/C(=C\c2cc(OC)c(OC)cc2[N+](=O)[O-])NC(=O)c2ccccc2)cc1` it is 15.2%; for `COc1cc(CN2CCC(C(=O)N3CCN(c4ccccc4F)CC3)CC2)cc(OC)c1O` it is 53.7% (active).
For `Cc1cc(C)c(S(=O)(=O)Nc2ccc(O)c(Sc3ncn[nH]3)c2)c(C)c1` the value was 13.7%.
`COC(=O)Nc1cccn(Cc2c(Cl)cccc2Cl)c1=O`: the inhibition was 58.7% (active).
With `O=C(O)c1ccccc1NS(=O)(=O)c1ccc2c3c(cccc13)C(=O)N2`, the inhibition is -2%.
The figure for `CCOC(=O)c1c(C)[nH]c2c1-c1ccccc1C(=O)C2=O` is 62.9% (active); for `COC(=O)Cc1csc(Nc2ccc(F)c(Cl)c2)n1` it is -0.3%; for `Oc1ccc(N=Cc2ccc(OCc3ccccc3)cc2)cc1` it is 58.5% (active).
With `Cc1ccc2cccc(NC(=O)C(F)(F)F)c2n1`, the inhibition was 9.3%.
For `CC(=O)Nc1cc(C(=O)N2CCCC2)ccc1S(=O)(=O)c1ccc(Cl)cc1` the value was 2.8%; for `CCN(C(=O)c1ccc(NC(C)=O)cc1)c1ccccc1C`, -3%; for `Cc1ccc(S(=O)(=O)N2CCC(C(=O)NCCCN3CCCCCC3)CC2)cc1`, -3.9%.
Regarding `Cn1c(CN2CCOCC2)c(C#N)c2ccccc21`, the inhibition is 3%.
For `CC(C)c1ccc(CN(C)CC(O)c2ccccc2)cc1` (stereo not given) the value was -2.2%.
For `O=C(COC(=O)c1cc(S(=O)(=O)N2CCOCC2)cs1)c1ccccc1` the value was 11.5%.
For `Cc1cc(N2CCCC2)nc2ccc(NC(=S)NCCCOC(C)C)cc12` the value was -3.8%; for `O=C(c1cnn(-c2ccccc2)c1)c1ccccc1O`, 10.1%; for `C/C(=C\C(=O)N1CCc2ccccc21)C(=O)O`, 61.3% (active).
As to `Fc1ccccc1-c1nc2ccccc2[nH]1`, the inhibition was -1.9%.
For the compound `Cc1ccc(N=C2NC(=O)c3cc([N+](=O)[O-])ccc32)cc1`, the inhibition was 6.9%.
As to `Cc1cc(C)n(C(=O)CCCCCC(=O)n2nc(C)cc2C)n1`, the inhibition is -6.2%.
For `O=C(Nc1ccccc1OC(F)F)c1ccccc1` the value was 9.2%.
For `Cc1cccc(C(=O)NCCc2nnc(SCC(=O)Nc3nc(C)cs3)n2C)c1`, the inhibition was 4%.
The figure for `COc1cc(C(Nc2ccccn2)c2ccc3ccc(C)nc3c2O)cc(OC)c1O` (stereo not given) is 62.2% (active).
The figure for `Cc1ccc(-c2ccc(/C=N/N3C(=O)C4C5C=CC(CC5)C4C3=O)o2)c([N+](=O)[O-])c1` (stereo not given) is 33.2%.
Turning to `Cc1nnc(SCC(=O)N2CCN(S(=O)(=O)c3ccccc3)CC2)n1Cc1ccccc1`, the inhibition is 57.8% (active).
For `CC(=O)Nc1cccc(NC(=O)Nc2ccc(F)cc2F)c1` the value was 19.6%.
For `Oc1cccc2cc3cccc(O)c3c(O)c12` the value was -119%.
For `CCOC(=O)/C(C#N)=C1/C=CN(Cc2ccccc2)C=N1` the value was 1.1%; for `O=C(O/N=C1\CCCc2ccccc21)c1cccc(Cl)c1`, 7.1%.
Take `O=C(O)C(=O)Cc1c[nH]c2ccccc12`: the inhibition was -4.1%.
As for `CNc1ccc(Br)cc(C(=O)/C=C/c2cccc(Cl)c2Cl)c1=O`, the inhibition is 24.7%.
For `CCCCNC(=S)Nc1ccccc1F` the value was 59% (active).
For `CCNc1nc(NCC)nc(C(=O)NN)n1` the value was -16.1%; for `O=C(NC1CCCCC1)C(c1ccccc1)N(C(=O)c1cccs1)c1ccc2c(c1)OCO2` (stereo not given), -2.5%; for `COc1cccc(=O)c2c(C)n(-c3cc(C)cc(C)c3)c(C)c12`, 29.9%.
`C/C(=N/Nc1nc(-c2ccccc2)cc(-c2ccccc2)n1)c1ccc(N)cc1`: the inhibition was 3.6%.
The figure for `Cc1ccc2cccnc2c1N` is 70.5% (active).
For `Cc1ccc(C(C)C)c(OC(=O)/C=C/c2ccccc2)c1` the value was 6.5%; for `CN(C)c1cc2c(c(N(C)C)c1)C(=O)c1ccccc1C2=O`, 50.3% (active); for `Cc1cc2nnc(SC3CCCCN(C(=O)c4ccc(F)cc4)C3=O)n2c2ccccc12` (stereo not given), 3%.
With `Cc1c(N=C2C(=O)Nc3ccccc32)c(=O)n(-c2ccccc2)n1C`, the inhibition is 14.2%.
The figure for `COC(=O)/C=c1/s/c(=C(\C#N)C(=O)NCc2ccco2)n(-c2ccccc2)c1=O` is -5.5%.
With `COc1ccc(/C=C(\C#N)C(=O)NCCc2ccccc2)cc1OCc1ccccc1`, the inhibition was -4.6%.

A word on the inhibition: it is the relative decrease from the control value, in per cent.
